Drawing on PubChem BioAssay AID837 (The Scripps Research Institute Molecular Screening Center, 2007), this text covers outcome for 40 compounds.

Activity calls are given as the source filed them.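 The calls were made as follows: active = relative FRET score above 0.01, or acceptor fluorescence over 30% below the sample-well median; inactive = the rest.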

Protein Rev (Human immunodeficiency virus type 1 group M subtype B (isolate WMJ22)), sequence (P05866 whole entry, looked up): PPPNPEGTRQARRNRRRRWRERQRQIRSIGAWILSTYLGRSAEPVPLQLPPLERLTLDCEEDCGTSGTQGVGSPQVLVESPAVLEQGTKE

The assay concerns the target Protein Rev (Human immunodeficiency virus type 1 group M subtype B (isolate WMJ22)) (UniProt P05866). As to the kind of experiment: disruptors of Rev peptide-RRE RNA complex – biochemical, FRET, acceptor and relative FRET calls, confirmation (AID 837).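 Also: relative FRET combines rise in Cy5 acceptor with fall in fluorescein donor.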 Conditions: Fl-Rev peptide / Cy5-RRE RNA FRET, 1536-well; at 8 µM.
With `Cc1ccc(C(=O)/C=C/c2ccccc2)o1`, the outcome was inactive.
`CCCn1c(=N)c(C(=O)NCc2ccc3c(c2)OCO3)cc2c(=O)n3cccc(C)c3nc21`: the call was inactive.
`CCOC(=O)CSc1ccc(S(=O)(=O)N(C)C2CCCCC2)cc1[N+](=O)[O-]`: the compound was called inactive.
To `Nc1[nH]c(=S)[nH]c(=O)c1-c1ccccc1` belongs “inactive”; to `O=C(c1cccc(F)c1)N1CCN(c2cccc(Cl)c2)CC1`, “inactive”.
To `Cc1occc1C(=O)Nc1sc2c(c1C(N)=O)CCC(C(C)(C)C)C2` (stereo not given) belongs “inactive”; to `C=CCn1c(=N)n(CC(O)COc2ccc(OC)cc2)c2ccccc21` (stereo not given), “inactive”; to `CC(C)CN=c1cc(-c2ccccc2)oc2ccc(Cl)cc12`, “active”.
To `COc1ccccc1NC1=NC(c2ccc(Cl)cc2)N=C(N)N1` (stereo not given) belongs “active”; to `CCC(C)(C)c1ccc(OCCN2C(=O)NC(C)(C)C2=O)cc1`, “inactive”; to `COc1ccc(/C=C/c2cc(-c3ccc(C)cc3)o[n+]2C)cc1`, “active”.
Take `COc1ccc(Nc2nc(N)nc(CN(C)C3CCCCC3)n2)cc1`: the call was active.
To `CN1/C(=C\C=Nc2ccc3ccccc3c2)C(C)(C)c2ccccc21` belongs “inactive”; to `CN(CC(O)COc1ccc(OCC(O)CN(C)C2CCCCC2)cc1)C1CCCCC1` (stereo not given), “inactive”; to `CCCN(N=Nc1cccc([N+](=O)[O-])c1)c1cccc([N+](=O)[O-])c1`, “inactive”.
As to `CN(C)CC(O)COc1ccc(C(C)(C)c2ccc(OCC(O)CN(C)C)cc2)cc1` (stereo not given), the result was inactive.
To `NCCCCCc1nnc(SC/C=C/c2ccccc2)o1` belongs “inactive”.
To `CN(C)CC(O)COc1ccc(-c2ccc(C#N)cc2)cc1` (stereo not given) belongs “active”.
For `CC(C)OC(=O)c1c2nc3ccccc3nc2n2c1[nH]c(=O)c1ccccc12` the value was “inactive”; for `CCCCOC(=O)Cn1c(=N)n(CCN(CC)CC)c2ccccc21`, “inactive”.
`COc1cccc(Nc2nc(N)nc(-c3oc4ccccc4c3C)n2)c1`: the call was active.
Take `N=c1c2c(n(Cc3ccc(F)cc3)c3c1CCC3)CCC2`: the call was inactive.
In the case of `COc1cccc(-c2cc(C(F)(F)F)nc(N3CCC(C)CC3)n2)c1`, the compound was called inactive.
To `O=C(Nc1nccs1)c1ccc(-c2ccccc2Cl)o1` belongs “inactive”; to `Cc1ccc(C2C3=C(NCCN=C3c3ccccc3)C(=O)N2c2ccccc2)cc1` (stereo not given), “inactive”.
To `c1ccc(COc2ccc(OCCCCN3CCCCC3)cc2)cc1` belongs “inactive”; to `CC(NCc1ccc(N(C)C)cc1)C1CC2CCC1C2` (stereo not given), “active”.
For `Cc1c(Cl)cccc1Nc1nc(N)nc(CN2CCCCCC2)n1` the value was “inactive”.
For `CC(C)(C)CC(C)(C)NCC(O)COc1c(F)cc(Br)cc1F` (stereo not given), the compound was called inactive.
For `CCOc1cc(-c2ccc(N)c(OCC)c2)ccc1N` the value was “active; fluoresces like the donor”; for `Cc1ccc(C)n1-c1sccc1C(=O)O`, “inactive”; for `CC(=O)c1ccc(NC(=O)c2ccc3nc(-c4ccco4)c(-c4ccco4)nc3c2)cc1`, “inactive”.
For the compound `CCCCN1C(=O)Cc2c1nc(N)c1c(N)nc(N(CCC)CCC)c(C#N)c21`, the outcome was inactive.
For `CN(C)CCNCc1ccccc1OC1CCCC1` the value was “inactive”; for `C=CCn1c(=O)c(C(=O)NCCNCC)c(O)c2ccccc21`, “inactive”.
To `CCN(CC)CCOc1cc2c(nn1)Oc1ccccc1N2C` belongs “inactive”.
To `c1coc(CNc2c3c(nc4ccccc24)CCC3)c1` belongs “inactive”.
As to `CCN(N=Nc1cccc([N+](=O)[O-])c1)c1cccc([N+](=O)[O-])c1`, the call was inactive.
To `FC(F)(F)c1cc(-c2ccco2)nc(NCc2ccc(Cl)cc2)n1` belongs “inactive”; to `CCCCNCCCOc1cccc(Cl)c1Cl`, “inactive”.
